Screening results (PubChem)
A selection: hits, their analogues and other compounds. The true share with any hit is near 2.2%.
Nrf2 block = Nrf2 qHTS screen for inhibitors; A549 ARE-Fluc reporter, luciferase luminescence, 18-24 h; Potency, µM (series often up to 46 µM), hits mostly inhibitors; hit rate 2.1% among 360,000; AID 504444, 2011; note: nearly all actives have a fitted effect of over 60% in size
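Nrf2 activity is the BugLite luminescence, read 15 min after reagent at room temperature, following CellTiter-Fluor cytotoxicity readout (30 min, 37C). Compound titrations were applied for 18-24 h to 5000 A549 ARE_Fluc cells/well in 5% FBS OPTI-MEM.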
A549 tox-1 = Nrf2 qHTS screen for inhibitors: counterscreen for cytotoxicity. Potency, µM (highest dose often 46 µM), hits mostly inhibitors. AID 504648, 2011. hit rate 0.16% among 390,000. A549 ARE-Fluc cells, CellTiter-Fluor viability, 18-24 h
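Cytotoxicity counterscreen: CellTiter-Fluor fluorescence was measured in A549 ARE_Fluc cells after 18-24 h of compound exposure in a concentration series. The subsequent BugLite luminescent read reports ARE-luciferase activity.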
miR-21 reporter = qHTS Assay for Modulators of miRNAs and/orActivators of miR-21; HeLa miR-21 FLuc reporter, luciferase, 48 h; Potency, µM (doses to about 38.3 µM), most hits filed as activators; 340,000 tested, under 10 active;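 note: miR-21 action dims this reporter so a rising signal means less miR-21 action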
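HeLa miR-21-FLuc reporter line, endogenous miR-21; 2000 cells/well in DMEM/10% FBS; compound titration up to ~40uM final, 48 h, 37 degree Celsius; luciferase detection reagent, 15 min lysis, CCD luminescence.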
Nrf2 ARE act = qHTS of Nrf2 Activators. AREc32 ARE-luciferase reporter (MCF7-derived line), luminescence, 24 h. Potency, µM (series often up to 46.1 µM), actives largely listed as activators. hit rate 0.31% among 410,000; note: nearly all actives have a fitted effect of over 65% in size
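Luciferase luminescence (Steady-Glo, 30 min at room temperature) served as the read-out of ARE activation in AREc32 cells treated with compounds for 24 hr at 37 deg C.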
B2AR arrestin = qHTS assay of beta-arrestin-biased ligands of beta2-adrenergic receptor; Beta-2 adrenergic receptor (Homo sapiens), P07550; beta-arrestin recruitment to beta2AR, cell-based reporter; Potency, µM (series often up to 46.1 µM), usual class: activators; hit rate 0.02% among 330,000; note: nearly all actives have a fitted effect of over 65% in size
Target sequence (P07550 whole entry, looked up): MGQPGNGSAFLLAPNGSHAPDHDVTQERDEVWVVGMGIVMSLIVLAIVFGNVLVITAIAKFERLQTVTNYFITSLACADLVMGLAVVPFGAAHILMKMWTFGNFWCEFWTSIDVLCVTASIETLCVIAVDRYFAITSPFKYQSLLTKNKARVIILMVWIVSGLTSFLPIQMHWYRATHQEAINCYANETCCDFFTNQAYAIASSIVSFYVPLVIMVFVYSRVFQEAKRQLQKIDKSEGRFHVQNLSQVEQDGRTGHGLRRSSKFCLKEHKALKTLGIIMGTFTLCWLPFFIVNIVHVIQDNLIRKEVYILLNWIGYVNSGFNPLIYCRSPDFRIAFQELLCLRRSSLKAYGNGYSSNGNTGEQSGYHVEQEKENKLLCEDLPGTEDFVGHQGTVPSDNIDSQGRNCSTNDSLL
FLuc counter 3 = Nrf2 qHTS screen for inhibitors: Purified Fluc Biochemical Counterscreen for Hit Validation. Potency, µM (doses to about 57.5 µM), usual class: inhibitors. hit rate 4% among 1,400. purified firefly luciferase, luminescence inhibition. shares compounds with Nrf2 block; note: nearly all actives have a fitted effect of over 65% in size
A549 tox-2 = Nrf2 qHTS screen for inhibitors: A549 ARE-Fluc Cytotoxicity Counterscreen for Hit Validation. Potency, µM (titrated, usually from 46.1 µM), actives largely listed as inhibitors. shares compounds with Nrf2 block. A549 ARE-Fluc cells, cytotoxicity counterscreen. hit rate 2% among 1,400. AID 720523, 2013;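 note: cells exposed to compounds for 18 to 24 hours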
Nrf2 ARE inh = Nrf2 qHTS screen for inhibitors: Nrf2 A549 ARE-Fluc Confirmation Assay for Hit Validation | AID 720524, 2013 | shares compounds with Nrf2 block | A549 ARE-firefly luciferase reporter, luminescence | Potency, µM (doses to about 46.1 µM), hits mostly inhibitors | hit rate 74% among 1,400; note: nearly all actives have a fitted effect of over 65% in size
Hits are given with their value; 0 = inactive; ? = inconclusive; - = not tested or not shown. Calls come from the whole dose curve; as a rule, active = well fitted curve in the direction sought with a large enough effect; inconclusive = small, poorly fitted or top-dose-only effect, or another doubt; inactive = no such curve, though single readings can be large; an effect the other way counts as inactive or inconclusive.

SMILES	Nrf2 block	A549 tox-1	miR-21 reporter	Nrf2 ARE act	B2AR arrestin	FLuc counter 3	A549 tox-2	Nrf2 ARE inh
CC(=O)NCc1nc2cccnc2n1Cc1ccccc1	-	0	0	0	-	-	-	-
Cc1cc(/C=C2/SC(=S)N(c3ccc([N+](=O)[O-])cc3)C2=O)c(C)n1-c1cccnc1	6.5µM	?	0	0	0	0	0	-
CCOc1ccc(Nc2ccnc3cc(Cl)ccc23)cc1	0	0	0	0	0	-	-	-
CCc1cccc(NC(c2nnc(-c3ccccc3)o2)c2ccc(F)cc2Cl)c1 (centres undefined)	0	0	0	0	-	-	-	-
Cc1ccc(OCc2nc(-c3ccc(C(=O)NCCc4ccc(S(N)(=O)=O)cc4)cc3)oc2C)cc1	0	0	0	0	-	-	-	-
CC1CN(c2sc(S(C)(=O)=O)nc2S(=O)(=O)c2ccc(Cl)cc2)CC(C)O1 (centres undefined)	0	0	0	?	0	-	-	-
O=C(O)CNc1cccc(-c2nn3c(=O)cc(N4CCNCC4)nc3s2)c1	0	0	-	-	-	-	-	-
CCOC(=O)C(C(=O)OCC)N(Cc1cc(OC)ccc1OC)C(=O)C1CC(CO[Si](C)(C)C(C)(C)C)=CN1C(=O)OC(C)(C)C (centres undefined)	0	0	-	-	-	-	-	-
Nc1cc[n+](CC(=O)c2ccccc2)cc1	8.2µM	0	0	0	0	0	0	?
CN(Cc1cnc2nc(N)nc(N)c2n1)c1ccc(C(=O)NC(CCC(=O)O)C(=O)O)cc1 (centres undefined)	0.291µM	0	-	0	-	0	0	1.46µM
COc1ccccc1C1NC(c2ccc3c(c2)OCO3)=CC(c2ccccc2O)N1 (centres undefined)	0	0	-	-	-	-	-	-
CC(=NNC(=S)Nc1cccc(C)c1)c1ccccn1	?	0	-	0	-	-	-	-
COc1ccccc1NC(=S)NN=C(C)c1ccccn1	1.2µM	0	-	0	-	0	0	2.6µM
CCN1/C(=C/c2ccc3cc(C)ccc3[n+]2CC)Sc2ccccc21	0.73µM	?	?	0	0	0	5.8µM	-
COc1ccc(C(=O)N(Cc2ccccc2)Cc2ccc(OC)c(COc3ccc(NC(C)=O)cc3)c2)cc1	?	0	-	-	-	-	-	-
C[n+]1c(-c2ccccc2)cc2c(=Cc3ccc([N+](=O)[O-])cc3)c3ccccc3n21	?	?	-	0	-	-	-	-
Cc1cc(Cl)c(S(=O)(=O)N2CCCC2)cc1OCC(=O)NC1CCCCC1	7.3µM	-	0	0	0	0	0	-
CCN(CC)S(=O)(=O)c1cc(NC(=O)Cc2ccc(S(=O)(=O)N3CCOCC3)s2)ccc1Cl	1.3µM	?	-	0	-	0	0	6.5µM
N=c1ccn(Cc2ccc(F)cc2)cc1	2.3µM	0	0	0	0	?	21µM	23µM
O=C(C[n+]1ccncc1)c1ccccc1	0	0	0	0	0	-	-	-
CCN(CC)S(=O)(=O)c1cc(NC(=O)CNc2cccc(S(=O)(=O)N3CCCC3)c2)ccc1C	5.2µM	0	-	0	0	0	0	8.2µM
COc1ccc(-c2nc(CSCC(=O)N3CCN(c4ccc(OC)cc4)CC3)c(C)o2)cc1	4.6µM	0	0	0	-	0	0	9.2µM
Cc1ccc(S(=O)(=O)c2cccc(S(=O)(=O)N3CCOCC3)c2)cc1S(=O)(=O)N1CCOCC1	0	0	0	0	0	-	-	-
C/C(=N\NC(=O)c1ccc(Cl)c(Cl)c1)c1ccccn1	2.3µM	?	0	0	0	?	0	-
COc1ccc(-c2nc(CSCC(=O)N3CCN(c4cc(Cl)ccc4C)CC3)c(C)o2)cc1	7.3µM	0	?	0	-	?	?	12µM
COc1ccccc1N=c1oc2cc(O)ccc2cc1C(=O)NCC1CCCO1 (centres undefined)	?	-	0	0	0	0	0	13µM
